aSyn 5UTR act – Activators via SNCA 5'UTR binding, MLPCN; alpha-synuclein 5'UTR reporter, activators screen; activity score, % (tested at 7.5 µM), hits read low; 300,000 compounds, 7.1% hits; AID 1814, 2009; in the data active = activity score below about -60%
An asterisk follows results filed as active. A selection follows.

c1ccc(CSCc2nc3ccccc3[nH]2)cc1 was read as aSyn 5UTR act -91*.
`Cc1ccc2nc(SCC(=O)N3CCOCC3)[nH]c2c1` gave aSyn 5UTR act -89*.
`N/C(=N\OC(=O)c1cc(Cl)ccc1Cl)c1ccncc1` gave aSyn 5UTR act -229*.
Screening COc1ccc2[nH]c(C(=O)Nc3ccc4c(c3)OCO4)cc2c1 returned aSyn 5UTR act -134*.
`Cn1c(/C=C/c2ccccc2)nc2ccccc2c1=O` gave aSyn 5UTR act -137*.
Nc1ccc2nc(SCC(=O)N3CCOCC3)sc2c1 was read as aSyn 5UTR act -71*.
Screening Cc1sc2nc3ccc(N4CCCC4)nn3c(=O)c2c1C returned aSyn 5UTR act -171*.
Screening O=C(Nc1ccc(C(F)(F)F)cc1)c1ccc2nc[nH]c2c1 returned aSyn 5UTR act -78*.
O=C(Nc1ccccc1)Nc1c(F)cccc1F was read as aSyn 5UTR act -66*.
Screening Cc1cc(C(=O)N2CCN(c3cccc(Cl)c3)CC2)c(C)o1 returned aSyn 5UTR act -137*.
Nc1nc(Cl)nc2c1ncn2C1CC(O)C(CO)O1 (stereo not drawn) was read as aSyn 5UTR act 87.
`CSc1ncc(C(=O)Nc2ccc(C(C)=O)cc2)c(C)n1` gave aSyn 5UTR act -87*.
CNc1oc(-c2ccc(Cl)cc2)nc1C#N was read as aSyn 5UTR act -173*.
`O=C(Nc1ccn(Cc2ccccc2F)n1)c1ccc(COc2cccc(Br)c2)cc1` gave aSyn 5UTR act -150*.
Screening CC(C)(C)NC(=S)Nc1ccc(Nc2ccccc2)cc1 returned aSyn 5UTR act -115*.
Screening Cc1ccccc1OCC(=O)Nc1cccc(N(C)S(C)(=O)=O)c1 returned aSyn 5UTR act -62*.
Screening CCOc1ccc(-c2nnc(N(CC)C(=O)C3CCC3)s2)cc1 returned aSyn 5UTR act -102*.
For O=C1COc2ccc(C(=O)/C=C/c3ccccc3)cc2N1 the results were aSyn 5UTR act -114*.
For O=[N+]([O-])c1cccc(-c2nc3ccc([N+](=O)[O-])cc3[nH]2)c1 the results were aSyn 5UTR act -142*.
`C/C(Cl)=C\Cn1c(O)c(N=NC(N)=S)c2cc(Br)ccc21` gave aSyn 5UTR act 70.
Cc1cc(C)n2nc(C(=O)Nc3ccc4c(c3)OCO4)cc2n1 was read as aSyn 5UTR act -84*.
Screening Cc1ccc(NC(=O)c2ncc(Cl)c(Cl)c2Cl)cc1C returned aSyn 5UTR act -164*.
Screening C/C(=N\NC(=S)Nc1ccccc1)C1Cc2ccccc2C(=O)O1 (stereo not drawn) returned aSyn 5UTR act -154*.
`C/C(=N\NC(=O)c1ccc(F)cc1)c1ccc(NC(=O)Cc2ccccc2)cc1` gave aSyn 5UTR act -75*.
For N/C(=N\OC(=O)c1cccc2ccccc12)c1cccc([N+](=O)[O-])c1 the results were aSyn 5UTR act -123*.
O=C(N/N=C/c1ccc(-n2ccnc2)cc1)c1cccs1 was read as aSyn 5UTR act -78*.
Screening Cc1cc(Cl)n2c(nc3ccccc32)c1C#N returned aSyn 5UTR act 89.
Screening Cc1cc(C)c2cc(CN(CC3CCCO3)S(=O)(=O)c3ccc4c(c3)OCCO4)c(=O)[nH]c2c1 (stereo not drawn) returned aSyn 5UTR act -94*.
Screening Cc1nn(-c2nc3ccccc3s2)c(N)c1Sc1ccc(F)cc1 returned aSyn 5UTR act -212*.
O=C(Nc1ccc(F)cc1F)c1cc2ccccc2oc1=O was read as aSyn 5UTR act -156*.
Cc1ccc(Sc2c(CO)c(-c3ccccc3)nn2C)cc1 was read as aSyn 5UTR act -86*.
`COc1cccc2sc3ccc(C#CC4(O)CCCCC4)cc3c(=O)c12` gave aSyn 5UTR act -191*.
Screening CC1(C(=O)OCC(=O)c2c[nH]c3ccccc23)CC1(Cl)Cl (stereo not drawn) returned aSyn 5UTR act -260*.
For CCOc1ccc2nc(-c3cc(NC(C)=O)ccc3O)sc2c1 the results were aSyn 5UTR act -161*.
CN1CCN(Cn2cc(/C=C/C(=O)c3ccccc3)c3ccccc32)CC1 was read as aSyn 5UTR act -312*.
Screening CCOC(=O)CSc1nc2cc(C)ccc2cc1C#N returned aSyn 5UTR act -150*.
For O=C(CC1CCCC1)Nc1ccc2c(c1)CCC2 the results were aSyn 5UTR act -112*.
`COC(=O)/C=C/c1cnc2ccccc2c1` gave aSyn 5UTR act -92*.
For C(=N\Nc1cc(N2CCCCC2)ncn1)/c1ccco1 the results were aSyn 5UTR act -129*.
Cc1ccc2c(CC(=O)N3CCc4ccccc43)coc2c1 was read as aSyn 5UTR act -161*.
`C=CC[n+]1c(-c2ccc(C)cc2)csc1Nc1ccc(NC(C)=O)cc1` gave aSyn 5UTR act 100.
For O=C(CCc1ccccc1)Nc1ccc(F)cc1F the results were aSyn 5UTR act -68*.
O=C(Cn1cnc2c(oc3ccccc32)c1=O)c1ccccc1 was read as aSyn 5UTR act -106*.
CCCn1nnc(NC(=O)c2cc3ccccc3o2)n1 was read as aSyn 5UTR act -156*.
`Nc1cc(-c2ccccc2)ccc1O` gave aSyn 5UTR act -118*.
COc1ccc(NC(=O)c2cccc(OC(F)F)c2)cc1Cl was read as aSyn 5UTR act -197*.
For Cc1cc(C(=O)CSc2ncccn2)c(C)n1-c1cccc(F)c1 the results were aSyn 5UTR act -84*.
For O=C(NCc1ccco1)C(=O)NCc1ccccc1Cl the results were aSyn 5UTR act -71*.
CC1CCCCN1C(=S)NCCc1ccccc1 (stereo not drawn) was read as aSyn 5UTR act -93*.
For CCOc1ccc(-c2cn(-c3ccc(OC)cc3)c(SC)n2)cc1 the results were aSyn 5UTR act -147*.
`COc1cccc2cc(C(=O)Nc3ccccc3C)/c(=N/O)oc12` gave aSyn 5UTR act -114*.
For CCC1CCc2c(sc(NC(=O)c3cnccn3)c2C(N)=O)C1 (stereo not drawn) the results were aSyn 5UTR act -86*.
Screening C/C(=N\Nc1ncnc2sc(C)c(C)c12)c1ccccn1 returned aSyn 5UTR act 105.
CCOC(=O)c1sc(NC(=O)c2ccc(C)o2)nc1C was read as aSyn 5UTR act -287*.
For NC(=O)c1cnn(-c2cc(Oc3ccccc3)ncn2)c1N the results were aSyn 5UTR act -66*.
Screening c1ccc2c(c1)NC1(CCCC1)n1c-2nc2ccccc21 returned aSyn 5UTR act -141*.
Screening CN(C)/C=N/c1ncc(C(=O)c2ccc3ccccc3c2)s1 returned aSyn 5UTR act -81*.
Screening O=c1sc2ccccc2n1CCCOc1ccccc1 returned aSyn 5UTR act -137*.
`O=C(Nc1ccc(N2CCOCC2)c(Cl)c1)c1cc(F)c(F)cc1Cl` gave aSyn 5UTR act -64*.
Screening COc1ccc(/C=C/C(=O)c2ccc([N+](=O)[O-])o2)cc1OC returned aSyn 5UTR act 61.
Cc1cc(NC(=O)c2nn(C)c(C)c2Br)no1 was read as aSyn 5UTR act -87*.
Screening COc1cc(C(=O)NC(=S)N(CCc2ccccc2)CCc2ccccc2)cc(OC)c1OC returned aSyn 5UTR act 69.
CC(C)c1ccc(/C=C/C(=O)NC(=S)Nc2ccc(CN3CCOCC3)cc2)cc1 was read as aSyn 5UTR act -130*.
`COc1ccccc1C(=O)NNC(=S)NC(=O)c1cccs1` gave aSyn 5UTR act 73.
Screening COc1ccc(NC(=O)C(=O)NCC(c2ccco2)N2CCc3ccccc32)cc1 (stereo not drawn) returned aSyn 5UTR act 85.
Cc1cccc(/C(N)=N/OC(=O)Cc2cccs2)c1 was read as aSyn 5UTR act -141*.
For O=[N+]([O-])c1cc(-c2nc(-c3ccncc3)no2)ccc1Cl the results were aSyn 5UTR act -79*.
